{"source": "PubChem BioAssay AID485344", "about": "(National Center for Advancing Translational Sciences (NCATS), 2010)", "note": "Among all 340,000 compounds or so, about 6,900 (2%) were called active. Cut-off read from the data, not from the text of the source: active = inhibition above about 30%; inactive = below that, where a call was filed. The list comes from a sample in which actives are over-represented; it also holds similar structures and randomly drawn compounds.", "data": [{"molecular_target": "D(2) dopamine receptor (Homo sapiens) (UniProt P14416)", "sequence (P14416 whole entry, looked up)": "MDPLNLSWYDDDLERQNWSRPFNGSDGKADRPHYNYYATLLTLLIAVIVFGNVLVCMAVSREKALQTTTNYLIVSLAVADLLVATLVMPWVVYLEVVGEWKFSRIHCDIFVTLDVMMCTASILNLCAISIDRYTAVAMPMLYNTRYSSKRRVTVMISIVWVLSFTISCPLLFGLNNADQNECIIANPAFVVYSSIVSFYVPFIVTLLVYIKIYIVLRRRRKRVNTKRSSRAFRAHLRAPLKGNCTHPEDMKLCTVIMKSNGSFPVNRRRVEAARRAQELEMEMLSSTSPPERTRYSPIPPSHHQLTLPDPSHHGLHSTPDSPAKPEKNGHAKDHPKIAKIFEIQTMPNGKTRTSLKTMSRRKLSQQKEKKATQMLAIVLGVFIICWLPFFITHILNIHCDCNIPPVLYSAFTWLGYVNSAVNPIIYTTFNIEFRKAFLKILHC", "experiment": "HTS Assay for Allosteric Antagonists of the Human D2 Dopamine Receptor: Primary Screen for Antagonists; note: 0% is about no effect", "conditions": "HEK293 TREx D2 cells, calcium flux, dopamine EC80; at 10 µM; active compounds read high", "summary_of_the_method": "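In this primary screen, negative modulation is detected by tracking calcium flux after an EC80 dopamine challenge in inducible HEK293 T-REx D2 cells preexposed to test compound for 180 s.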", "values": [{"smiles": "CN(C)C(=O)c1ccc(NC(=O)COC(=O)c2cc3c(s2)CCCCC3)cc1", "inhibition": "-7.26% (inactive)"}, {"smiles": "Cc1nn(Cc2ccccc2)c(C)c1C(=O)N1CCN(CC(=O)Nc2ccccc2Cl)CC1", "inhibition": "0.422% (inactive)"}, {"smiles": "O=C(Nc1cccc(C(F)(F)F)c1)c1ccc(N2CCNCC2)c([N+](=O)[O-])c1", "inhibition": "8.47% (inactive)"}, {"smiles": "Cc1noc(C)c1S(=O)(=O)N(CC(=O)NCc1ccc(Cl)cc1)c1ccc2c(c1)OCO2", "inhibition": "1.26% (inactive)"}, {"smiles": "CCOC(=O)CNc1nc(Cl)nc(Nc2ccccc2)n1", "inhibition": "6.97% (inactive)"}, {"smiles": "CC(=O)c1ccc(NC(=O)C2CC(=O)Nc3nc4ccccc4n32)cc1", "note": "(stereo not drawn)", "inhibition": "-1.67% (inactive)"}, {"smiles": "CCn1c(C)c(C)c2cc(C(=O)N3CCN(c4cccc(C)c4C)CC3)ccc21", "inhibition": "35.7% (active)"}, {"smiles": "O=C(NCC1COc2ccccc2O1)C1(c2ccccc2)CCCC1", "note": "(stereo not drawn)", "inhibition": "2.24% (inactive)"}, {"smiles": "COC(=O)C1CCN(C(=O)c2cc(=O)[nH]c3ccccc23)CC1", "inhibition": "17.7% (inactive)"}, {"smiles": "O=C(COC(=O)Cn1[nH]c(=O)c2ccccc2c1=O)Nc1ncc(Cl)cc1Cl", "inhibition": "-24.9% (inactive)"}, {"smiles": "Cc1sc2nc(CSCC(=O)Nc3c(Cl)cccc3Cl)[nH]c(=O)c2c1C", "inhibition": "43.2% (active)"}, {"smiles": "COc1ccc(NC(=O)CN(C)C(=O)c2cc(C3CC3)nn2-c2ccccc2)cc1", "inhibition": "39.5% (active)"}, {"smiles": "C=C(C)CNc1cc(S(=O)(=O)N2CCOCC2)ccc1Oc1ccccc1", "inhibition": "-1.1% (inactive)"}, {"smiles": "Cc1ccc(OCCCCN2CCCCC2)c(Br)c1", "inhibition": "73.5% (active)"}, {"smiles": "N#Cc1ccccc1S(=O)(=O)N1CCN(Cc2c(O)ccc3ccccc23)CC1", "inhibition": "-16.7% (inactive)"}, {"smiles": "COc1ccccc1CN1CCN(Cc2cc(OC)c(OC)cc2OC)CC1", "inhibition": "-0.792% (inactive)"}, {"smiles": "CCC1(C)NC(=O)N(CC(=O)N2CCN(c3cccc(Cl)c3)CC2)C1=O", "note": "(stereo not drawn)", "inhibition": "22.3% (inactive)"}, {"smiles": "O=C(CSc1nnc(N2CCOCC2)n1-c1cccc(F)c1)N1CCN(c2ccccn2)CC1", "inhibition": "4.3% (inactive)"}, {"smiles": "CC(C)(C)OC(=O)NCCCCCNC(=O)c1[nH]cnc1C(=O)Nc1nccs1", "inhibition": "-7.74% (inactive)"}, {"smiles": "O=C(CN1CCN(c2ccccc2)CC1)Nc1ccc(F)cc1", "inhibition": "13.5% (inactive)"}, {"smiles": "COc1ccc(S(=O)(=O)N2CCOCC2)cc1NC(=O)c1ccc(OCC(C)C)c(OC)c1", "inhibition": "-9.24% (inactive)"}, {"smiles": "COc1cc(C(=O)N2CCN(C/C=C/c3ccccc3)CC2)cc(OC)c1C", "inhibition": "0.0553% (inactive)"}, {"smiles": "O=C(CCNS(=O)(=O)c1ccccc1)NCCCc1ccccc1", "inhibition": "21% (inactive)"}, {"smiles": "O=C(Nc1ccccc1)Nc1nc2ccccc2s1", "inhibition": "38.1% (active)"}, {"smiles": "O=C(Cn1c(N2CCN(C/C=C/c3ccccc3)CC2)nc2ccccc21)c1ccccc1", "inhibition": "47.6% (active)"}, {"smiles": "Cc1cc(C(=O)COc2ccc(Br)cc2F)c(C)n1C1CC1", "inhibition": "-10.6% (inactive)"}, {"smiles": "Nc1c(NCCc2ccccc2)c2ccccc2oc1=O", "inhibition": "-22.5% (inactive)"}, {"smiles": "CCOC(=O)c1c(C)oc(C)c(C(=O)OCC)c1=O", "inhibition": "-5.88% (inactive)"}, {"smiles": "CCN(C(=O)CSc1nc2ccccc2n1CC)C1CCS(=O)(=O)C1", "note": "(stereo not drawn)", "inhibition": "8.24% (inactive)"}, {"smiles": "COc1ccc(C(CNC(=O)c2cccc(S(=O)(=O)Nc3ccccc3Cl)c2)N2CCOCC2)cc1", "note": "(stereo not drawn)", "inhibition": "-9.15% (inactive)"}, {"smiles": "O=C(COc1ccccc1Cl)N1N=C(c2cccs2)CC1c1ccco1", "note": "(stereo not drawn)", "inhibition": "5.49% (inactive)"}, {"smiles": "COc1ccc(C(=O)NCc2ccc(C)cc2)cc1S(=O)(=O)N1CCCC1", "inhibition": "-8.88% (inactive)"}, {"smiles": "Cc1cc(C)cc(NC(=O)COC(=O)c2cc(C)oc2C)c1", "inhibition": "-1.43% (inactive)"}, {"smiles": "CC1CCCCC1NC(=O)NC(=O)COC(=O)C1=NN(c2ccccc2)C(=O)CC1", "note": "(stereo not drawn)", "inhibition": "-16.5% (inactive)"}, {"smiles": "O=C(c1ccc(F)cc1)C1CCN(Cc2cn[nH]c2-c2ccccc2)CC1", "inhibition": "56% (active)"}, {"smiles": "OCC[C@H]1C[C@@H](O)[C@H](O)[C@@]2(OCCc3ccccc32)O1", "inhibition": "3.29% (inactive)"}, {"smiles": "COc1ccc(NC(=O)CC2SC(N3CCCCC3)=NC2=O)cc1OC", "note": "(stereo not drawn)", "inhibition": "40.6% (active)"}, {"smiles": "CCOC(=O)C1CCCN(C(=O)COc2ccc(N(C)S(=O)(=O)c3ccc(C)cc3)cc2)C1", "note": "(stereo not drawn)", "inhibition": "15.8% (inactive)"}, {"smiles": "CC1CCN(C(=O)COC(=O)CCC(=O)c2cccs2)CC1", "inhibition": "24% (inactive)"}, {"smiles": "O=C(C1CC(=O)N(C2CCCC2)C1)N1CCN(c2cccc(C(F)(F)F)c2)CC1", "note": "(stereo not drawn)", "inhibition": "11.8% (inactive)"}, {"smiles": "COC(=O)Cc1ccc(OC(=O)C2CCN(S(=O)(=O)c3ccc(OC)c(OC)c3)CC2)cc1", "inhibition": "-7.28% (inactive)"}, {"smiles": "CC(C(=O)N(C)CC(=O)Nc1ccccc1C(F)(F)F)N1C(=O)c2ccccc2C1=O", "note": "(stereo not drawn)", "inhibition": "12.3% (inactive)"}, {"smiles": "O=C(Nc1ccccc1)C1CC(=O)n2c(nc3ccccc32)N1", "note": "(stereo not drawn)", "inhibition": "33.6% (active)"}, {"smiles": "COc1ccc(Nc2ncnc3sc(-c4ccccc4)cc23)c(OC)c1", "inhibition": "-16.4% (inactive)"}, {"smiles": "CC(=O)c1ccc(S(=O)(=O)NCCC(=O)N2CCN(c3ccccn3)CC2)cc1", "inhibition": "-35% (inactive)"}, {"smiles": "Cc1ccc(S(=O)(=O)N2CCCCC2)cc1NC(=O)c1cccnc1", "inhibition": "1.41% (inactive)"}, {"smiles": "CC(C)(C)NC(=O)C(c1ccc(Cl)cc1)N(CCO)C(=O)c1snc(C(N)=O)c1N", "note": "(stereo not drawn)", "inhibition": "-7.69% (inactive)"}, {"smiles": "Clc1cccc(Cl)c1OCCOCCNCc1ccccc1", "inhibition": "53% (active)"}, {"smiles": "COC(=O)/C(=C1\\Oc2ccc(C(C)(C)C)cc2S1)C(F)(F)F", "inhibition": "0.21% (inactive)"}, {"smiles": "O=C(CC1SC(N2CCCC2)=NC1=O)Nc1ccc(C(=O)NCCc2ccc(F)cc2)cc1", "note": "(stereo not drawn)", "inhibition": "-4.16% (inactive)"}, {"smiles": "CC(C)(C)OC(=O)N[C@H](C(=O)OC(C)(C)C)c1ccc(Br)cc1", "inhibition": "-2.43% (inactive)"}, {"smiles": "COC(=O)Cn1c(O)c(N=NC(=O)OC)c2ccccc21", "inhibition": "11.2% (inactive)"}, {"smiles": "CC(=O)c1c(C)[nH]c(C(=O)OCC(=O)Nc2c(C)cccc2C)c1C", "inhibition": "-33.4% (inactive)"}, {"smiles": "CCCn1c(N)c(C(=O)CSc2nnc3n2CCCCC3)c(=O)[nH]c1=O", "inhibition": "3.63% (inactive)"}, {"smiles": "CCCCCCn1c(CN2CCCC(C)C2)nc2c1c(=O)n(C)c(=O)n2C", "note": "(stereo not drawn)", "inhibition": "2.89% (inactive)"}, {"smiles": "Cc1cccc(NC(=O)N2CCCCCC2)c1C", "inhibition": "9.43% (inactive)"}, {"smiles": "Cc1noc(C)c1C(=O)NCC1COc2ccccc2O1", "note": "(stereo not drawn)", "inhibition": "42% (active)"}, {"smiles": "Cc1sc2nc(COC(=O)C(NC(=O)c3ccc(Cl)cc3Cl)C(C)C)[nH]c(=O)c2c1C", "note": "(stereo not drawn)", "inhibition": "4.89% (inactive)"}, {"smiles": "COc1ccc(OCC(=O)NNC(=O)c2cccc(C)c2)cc1", "inhibition": "1.66% (inactive)"}, {"smiles": "O=C(CN1C(=O)NC2(CCOc3ccccc32)C1=O)NCc1ccc(F)cc1", "note": "(stereo not drawn)", "inhibition": "26.3% (inactive)"}, {"smiles": "O=C(CC(c1ccccc1)c1ccccc1)NCC(O)c1ccc([N+](=O)[O-])cc1", "note": "(stereo not drawn)", "inhibition": "-8.44% (inactive)"}, {"smiles": "COc1cc(CN2CCN(Cc3ccc(C)cc3)CC2)c([N+](=O)[O-])cc1OC", "inhibition": "88.1% (active)"}, {"smiles": "S=C(Nc1ccc(Br)cc1)NC1CCN(Cc2ccccc2)CC1", "inhibition": "109% (active)"}, {"smiles": "CC(=O)Nc1ccccc1NC(=O)c1cc(C)cc(C)c1", "inhibition": "13.8% (inactive)"}, {"smiles": "CCN(CC(=O)Nc1ccc(OC)cc1)C(=O)c1ccc(Cl)c(S(=O)(=O)N2CCCC2)c1", "inhibition": "-15.2% (inactive)"}, {"smiles": "CCOc1ccccc1/C=c1\\sc2nc(-c3ccco3)nn2c1=O", "inhibition": "33.5% (active)"}, {"smiles": "Cc1cc(C)n(-c2nnc(C)n2NC(=O)c2cccc(Cl)c2)n1", "inhibition": "46.8% (active)"}, {"smiles": "Cn1c(CC(=O)NNC(=O)c2ccccc2F)nc2ccccc21", "inhibition": "-9.97% (inactive)"}, {"smiles": "Cc1nc(SCC(=O)NC2CCCCC2C)c(C#N)c(C)c1C", "note": "(stereo not drawn)", "inhibition": "-2.83% (inactive)"}, {"smiles": "Cn1c(=O)c(=O)n(C)c2cc(S(=O)(=O)NCCN3CCN(c4ccccc4F)CC3)ccc21", "inhibition": "42.8% (active)"}, {"smiles": "Cc1ccc2nc(SCC(=O)N3CC(C)OC(C)C3)nc(=O)n2c1", "note": "(stereo not drawn)", "inhibition": "-3.68% (inactive)"}, {"smiles": "COc1ccccc1C(=O)NCCC(=O)NC(C)CCc1ccccc1", "note": "(stereo not drawn)", "inhibition": "3.51% (inactive)"}, {"smiles": "CC(Sc1ncnc2c1cnn2-c1ccccc1)C(=O)Nc1ccc(N2CCOCC2)cc1", "note": "(stereo not drawn)", "inhibition": "8.83% (inactive)"}, {"smiles": "CC1Cc2ccccc2N1C1=CC(=O)CC(C)(C)C1", "note": "(stereo not drawn)", "inhibition": "3.51% (inactive)"}, {"smiles": "CC12CCC(=O)N1C(C(=O)NCCN1C(=O)S/C(=C\\c3ccccc3F)C1=O)CS2", "note": "(stereo not drawn)", "inhibition": "-9.13% (inactive)"}, {"smiles": "CC(O)c1nc2c(c(=O)n(C)c(=O)n2C)n1C", "note": "(stereo not drawn)", "inhibition": "0.261% (inactive)"}, {"smiles": "CCN(CC(=O)NCc1ccc(Cl)cc1)C(=O)CSc1ccccc1", "inhibition": "-4.45% (inactive)"}, {"smiles": "O=S(=O)(c1ccccc1)N(CC(O)CN1CCCCC1)c1ccccc1", "note": "(stereo not drawn)", "inhibition": "-13.9% (inactive)"}, {"smiles": "COc1ccc(CCNC(=O)c2cnc(Cl)c(Cl)c2)cc1", "inhibition": "2.2% (inactive)"}, {"smiles": "Cc1c(C(=O)NC2CCCCC2)oc2ccccc12", "inhibition": "15.1% (inactive)"}, {"smiles": "Cc1cccc(-c2ncc(CN3CCC(CO)(CCCc4ccccc4)CC3)cn2)c1", "inhibition": "6.88% (inactive)"}, {"smiles": "CCN(CC(=O)Nc1ccc(NC(C)=O)cc1)C(=O)CSC(=S)N1CCCC1", "inhibition": "12.7% (inactive)"}, {"smiles": "COc1ccc(CN2C3CCCC2CC(NC(=O)c2cccc(F)c2)C3)cc1", "note": "(stereo not drawn)", "inhibition": "80.1% (active)"}, {"smiles": "CCN(CC(=O)Nc1cccc(S(=O)(=O)N2CCCCC2)c1)Cc1ccccc1", "inhibition": "0.844% (inactive)"}, {"smiles": "Cc1onc(C(=O)NN)c1-c1csc(COc2ccccc2)n1", "inhibition": "20.6% (inactive)"}, {"smiles": "Cc1nn(CC(=O)N2CCCCC2)c(=O)c2nn(-c3ccccc3)c(C)c12", "inhibition": "20.3% (inactive)"}, {"smiles": "Cc1nnc(SCC(=O)NNC(=O)c2ccc(Cl)cc2)n1CC1CCCO1", "note": "(stereo not drawn)", "inhibition": "-10.1% (inactive)"}, {"smiles": "Cc1ccsc1C(=O)NCCc1ccco1", "inhibition": "11.7% (inactive)"}, {"smiles": "CC(NC(=O)CN(C)S(=O)(=O)c1ccc(F)cc1)C1CC2CCC1C2", "note": "(stereo not drawn)", "inhibition": "2.6% (inactive)"}, {"smiles": "O=C(CSc1nnc(COc2ccc(Cl)cc2)n1Cc1ccco1)N1CCNC1=O", "inhibition": "0.458% (inactive)"}, {"smiles": "CCOC(=O)c1nnn(-c2nonc2OC)c1-c1ccccc1", "inhibition": "1.66% (inactive)"}, {"smiles": "Cc1ccsc1C(=O)NC1CCCCC1C", "note": "(stereo not drawn)", "inhibition": "-11.1% (inactive)"}, {"smiles": "COc1ccc(CCNC(=O)COc2ccc3c(c2)OCO3)cc1", "inhibition": "-6.03% (inactive)"}]}]}
